Assay outcomes: PubChem BioAssay, several laboratories
Only some compounds are listed: those with a hit (about 3.2% of all), similar ones and a draw of the others.
Mtb betalactam: beta-lactam sensitization of Mtb H37Rv; M. tuberculosis H37Rv growth with meropenem, percent inhibition; inhibition, % at 25 µM; actives 0.27% (n = 330,000); call rule not given here;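 note: growth measured after seven days incubation then overnight dye step; 0% = bacteria only wells and 100% = bacteria with antibiotic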
PriA SSB inh: inhibitors of Klebsiella pneumoniae PriA binding to SSB C-terminal tail | AlphaScreen SSBct-PriA binding, biotinylated peptide | inhibition, % at 33 µM | actives 0.6% (n = 430,000) | AID 1272365; in the data active = inhibition mostly above about 37%, no sharp cut-off; inactive = mostly below about 20%;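 note: plate controls were negative control peptide for no effect and reference peptide for full effect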
UGM FP inh: Mtb UDP-galactopyranose mutase inhibition | P9WIQ1 | purified UGM, fluorescence polarization probe displacement | inhibition, % at 10 µM | actives 0.06% (n = 320,000); in the data active = inhibition above about 10%, passing the limit was not always enough
FBA Mtb inh: inhibitors of M. tuberculosis fructose-bisphosphate aldolase | P9WQA3 | purified M. tuberculosis FBA, fluorescence read-out | inhibition, % at 1 µM | actives 2.3% (n = 360,000) | AID 588726; in the data active = inhibition above about 27%;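 note: 0% = vehicle and 100% = reference inhibitor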
GDH-TPI counter: counter-screen for M. tuberculosis FBA inhibitors: GDH-TPI coupled enzymes. GDH-TPI coupled enzyme counterscreen, NADH absorbance. inhibition, % at 4.8 µM. actives 1.2% (n = 360,000). AID 588335; in the data active = inhibition above about 30%;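 note: 0% = DMSO wells and 100% = wells lacking the enzyme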
Rv3671c protease: Rv3671c (M. tuberculosis) protease inhibition | actives 0.048% (n = 320,000) | P9WHR9 | inhibition, % at 5.96 µM; in the data active = inhibition above about 38%;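 note: extracellular domain of Rv3671c used as enzyme; 0% = enzyme with DMSO and 100% = no enzyme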
Target sequence (P9WHR9 whole entry, looked up, the tested form may be a part): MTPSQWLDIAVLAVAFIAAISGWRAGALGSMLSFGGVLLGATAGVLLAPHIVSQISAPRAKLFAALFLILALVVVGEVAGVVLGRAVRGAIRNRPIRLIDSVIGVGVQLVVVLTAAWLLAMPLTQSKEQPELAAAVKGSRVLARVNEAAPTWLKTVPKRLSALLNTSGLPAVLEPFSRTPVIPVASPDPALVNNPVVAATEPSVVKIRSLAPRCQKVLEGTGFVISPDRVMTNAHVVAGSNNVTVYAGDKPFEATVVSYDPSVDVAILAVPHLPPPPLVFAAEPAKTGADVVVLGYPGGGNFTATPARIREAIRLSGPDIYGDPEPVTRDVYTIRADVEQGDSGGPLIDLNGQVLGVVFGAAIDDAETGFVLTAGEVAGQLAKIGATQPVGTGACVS
* = called active by the depositor; i = inactive; nt = not tested or not shown; + = active, no number.

SMILES	Mtb betalactam	PriA SSB inh	UGM FP inh	FBA Mtb inh	GDH-TPI counter	Rv3671c protease
N#C/C(=C\c1ccc([N+](=O)[O-])cc1)c1nc(-c2cc3ccccc3o2)cs1	nt	-9	nt	nt	nt	nt
O=c1[nH]c2ccccc2nc1-c1ccc(Cl)cc1	-5	3	-3	24	38*	-4
Cc1cc(N2CCN(C)CC2)nc2ccc(NC(=S)NC3CC3)cc12	-5	3	0	12	35*	7
Cn1c(/C=N/c2nc3ccccc3[nH]2)nc2ccccc21	nt	nt	-2	6	10	1
CN(C)N=Nc1ccc(S(=O)(=O)/N=C(\O)c2ccccc2)cc1	-1	nt	-2	1	39*	4
Cc1ccccc1OCc1nc2ccccc2c(=O)n1N=Cc1c[nH]c2ccccc12	nt	-3	nt	nt	nt	nt
COC(=O)c1sccc1-c1ccc(/C=N/OC(=O)c2ccccc2)o1	17	nt	-3	14	31*	10
c1ccc(CNc2nc(-c3ccccn3)nc3ccccc23)cc1	78	64*	1	6	18	-3
N#Cc1c(N)n(C2CCCCC2)c2nc3ccccc3nc12	26	-18	1	117*	14	-6
O=C(NCc1ccncc1)C(=O)NC[C@@H](c1ccco1)N1CCN(c2ccccc2)CC1	nt	-5	nt	nt	nt	nt
O=C(c1ccccc1)N1CCc2ccc(NC(=O)C34CC5CC(CC(C5)C3)C4)cc2C1	nt	0	nt	nt	nt	nt
Cc1ccc(NC(=O)Cn2cnc3c(-c4ccc(Cl)cc4)csc3c2=O)cc1F	nt	0	nt	nt	nt	nt
Cc1c(N2C(=O)CSC2c2ccccc2)c(=O)n(-c2ccccc2)n1C (stereo not given)	-9	0	0	2	-6	8
COc1ccc(C=NNC(=O)c2ccc(F)cc2)cc1COc1cc(F)ccc1[N+](=O)[O-]	nt	4	nt	nt	nt	nt
COc1ccc(NC(=O)C(N=Nc2cccc(S(=O)(=O)Nc3ccc(SC(F)F)cc3)c2)=C(C)O)cc1	nt	4	nt	nt	nt	nt
COc1ccc(S(=O)(=O)Nc2ccc3c(c2)CCCN3C(=O)c2ccccc2)cc1Cl	nt	18	nt	nt	nt	nt
CN1CCCc2cc(CCNC(=O)C(=O)NC(C)(C)C)ccc21	nt	-16	nt	nt	nt	nt
COc1cccc(/C=C2\SC(=O)N(CCC(=O)N3CCC(C(=O)O)CC3)C2=O)c1	4	0	-3	-1	46*	2
CCN1CCCc2cc(CCNC(=O)C(=O)Nc3cccc(NC(C)=O)c3)ccc21	nt	54*	nt	nt	nt	nt
Cc1ccc(C(=O)Nc2nc(-c3ccccn3)cs2)cc1S(=O)(=O)N1CCOCC1	86	43*	0	0	17	-1
CCCC(=O)NC(N)=Nc1nc(C)c2cc(C)ccc2n1	nt	-1	nt	nt	nt	nt
Cc1ccc(C)c(N2CCN(S(=O)(=O)c3c(C)noc3/C=C/N(C)C)CC2)c1	14	2	nt	-5	36*	-15
Clc1ccccc1CN1CCN(/N=C/C=C/c2ccco2)CC1	-6	i	-1	-1	42*	-13
COc1ccccc1CNC(=O)c1cnc2sccn2c1=O	-3	-11	1	0	36*	-1
CCSc1ccc(Cc2nnc(NC(=O)c3nc4ccccc4s3)o2)cc1	nt	11	nt	nt	nt	nt
SMILES	Mtb betalactam	PriA SSB inh	UGM FP inh	FBA Mtb inh	GDH-TPI counter	Rv3671c protease
CN1CCN(c2cc(N3CCc4ccccc4C3)c(F)cc2[N+](=O)[O-])CC1	28	41*	1	-4	4	0
COc1cc(C(=O)N2C(=S)C(c3ccc(Cl)cc3Cl)=NC2(C)C)cc(OC)c1OC	nt	-3	nt	nt	nt	nt
O=C(NCc1ccccn1)C1CCN(c2cc(-n3cncn3)ncn2)CC1	nt	-4	nt	nt	nt	nt
O=C1N/C(=N\S(=O)(=O)Cc2ccccc2)S/C1=C/c1cccc([N+](=O)[O-])c1	-3	nt	5	3	49*	-36
COc1ccccc1NC(=O)Cc1csc(SCC(=O)c2ccccc2)n1	nt	-18	nt	nt	nt	nt
COC(=O)Cc1c(C)c2ccc(OCc3nn[nH]n3)c(C)c2oc1=O	-4	-18	1	160*	13	0
CC(/C=N\NC(=O)CN1CCN(Cc2ccccc2)CC1)=C\c1ccco1	-4	nt	-1	-6	53*	-11
COc1nc(NCCO)nc(Nc2ccc([N+](=O)[O-])cc2)n1	4	0	3	2	31*	4
Cc1cc(OCc2cc3c(cc2Cl)OCO3)c2c(C)cc(=O)oc2c1	-7	-9	2	8	1	-2
Cc1ccc(OCCCC(=O)Nc2ccc3c(c2)OCO3)c(C)c1	nt	36*	nt	nt	nt	nt
O=C(O)c1ccc(N/N=C/c2cc3cc4c(cc3nc2Cl)OCCO4)cc1	-7	i	-2	8	39*	-3
CCc1ccc(-c2cc3c(SCC(=O)Nc4cc(Cl)ccc4OC)nccn3n2)cc1	nt	-6	nt	nt	nt	nt
COC(=O)c1c(N)n(CCCN2CCOCC2)c2nc3ccccc3nc12	6	-12	2	158*	2	4
Cn1cnnc1SCc1cc(=O)c(OCC(=O)c2ccccc2)co1	nt	-16	nt	nt	nt	nt
CSC1=N/C(=C/c2cccnc2)C(=O)N1Cc1ccccc1	-13	-10	-3	9	32*	-4
COc1cccc(-c2noc(CN)n2)c1OC	nt	-3	nt	nt	nt	nt
Nc1ccc(C(=O)N/N=C\C=C\c2ccc([N+](=O)[O-])cc2)cc1	-1	nt	-1	-3	47*	-3
c1ccc(Nc2ccccc2)cc1	-1	-9	3	2	-4	2
CC(C)Nc1nc(C#N)nc(NC(C)C)n1	3	42*	-1	-1	-2	8
CC(NC(=O)c1ccncc1)c1ccccc1 (stereo not given)	4	0	-2	0	5	9
COc1ccc2oc(C(=O)OCC(=O)c3ccc4c(c3)OCCO4)c(C)c2c1	4	1	-1	-2	0	2
O=C(N/C(=C/c1cccs1)c1nc2ccccc2[nH]1)c1ccccc1	-2	1	0	-1	33*	5
CCOC(=O)Cc1csc(NC(=O)c2cc3c(s2)CCCC3)n1	58	-6	0	-1	31*	-5
CN(C)S(=O)(=O)NCCn1nc(-c2cccs2)n(C2CC2)c1=O	nt	-18	nt	nt	nt	nt
CC(=O)N1CCN(C2=NC(=O)/C(=C\c3cccs3)S2)CC1	6	-14	-2	-4	8	-4
SMILES	Mtb betalactam	PriA SSB inh	UGM FP inh	FBA Mtb inh	GDH-TPI counter	Rv3671c protease
Cc1cc(-c2ccc(F)cc2)nc2cc(C(N)=O)nn12	-22	-9	0	13	3	4
Cc1nc2c(sc3ccccc32)c(=O)n1CC(=O)Nc1ccc(Br)cc1	nt	-18	nt	nt	nt	nt
CC(/C=N/NC(=O)c1nnn(-c2nonc2N)c1C(C)C)=C\c1ccco1	-12	nt	0	5	37*	3
CCN(CCC#N)c1ccc(/C=N/Nc2nc(C)cc(=O)[nH]2)c(C)c1	-3	nt	-1	8	45*	10
CCOC(=O)c1ccccc1NC(=O)c1nnn2cc(C)[nH]c(=O)c12	nt	2	nt	nt	nt	nt
Cc1noc(/C=C/N(C)C)c1S(=O)(=O)N1CCCC(C(=O)NCc2ccccc2Cl)C1 (stereo not given)	-8	3	0	-1	32*	-26
